Laboratory results from PubChem BioAssay (NCI).
The panel holds about 79,000 compounds, 15% with a hit somewhere; the sample as a whole holds those more often. Activity calls are given as the source filed them. Cut-off read from the data, not from the text of the source: active = growth inhibition above about 70%; inactive = the rest.

Test: NCI Yeast Anticancer Drug Screen. Data for the CLN2oe strain (AID 163);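 note: 0% = growth of vehicle-only control cultures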
Details: S. cerevisiae CLN2oe strain, hits give high values
Experimental: Growth inhibition of yeast strains with defined genetic alterations is measured as a screen for potential anti-cancer activity. Selected strains with alterations in DNA damage repair or cell cycle control were exposed to compounds and growth inhibition was measured relative to vehicle treated controls. The strain used in this assay is CLN2oe

Measured: growth inhibition

c1ccc2c(c1)C(=NCCCN1CCCCCC1)c1cccn1-2
inactive: at 1.2 µM -10% | at 3.7 µM -15% | at 11.0 µM -23% | at 33.0 µM -18%
active: at 100.0 µM 93%

O=C(/C=C/c1cccc(Br)c1)c1cccs1
active: at 11.0 µM 84% | at 33.0 µM 98% | at 100.0 µM 96%
inactive: at 1.2 µM 9% | at 3.7 µM 10%

COCCOC(=O)CCn1cc(F)c(=O)[nH]c1=O
inactive: at 1.2 µM 0% | at 3.7 µM 4% | at 11.0 µM 6% | at 33.0 µM 15% | at 100.0 µM 19%

Clc1cccc(C(Nc2nncs2)Nc2nncs2)c1Cl
inactive: at 1.2 µM -1% | at 3.7 µM -2% | at 11.0 µM -1% | at 33.0 µM 9% | at 100.0 µM 34%

CCCCCCc1cc(C(=O)OC/C(C)=N/NC(N)=O)c2ccccc2n1
inactive: at 1.2 µM -3% | at 3.7 µM -11% | at 11.0 µM -5% | at 33.0 µM -13% | at 100.0 µM -10%

CCN(CC)CC(O)c1ccc2ccc3ccccc3c2c1 (stereo not given)
inactive: at 1.2 µM 0% | at 3.7 µM 5% | at 11.0 µM 15% | at 33.0 µM 35% | at 100.0 µM 57%

OCC(Cn1cncn1)(c1ccc(F)cc1F)n1cncn1 (stereo not given)
inactive: at 1.2 µM 29% | at 3.7 µM 51% | at 11.0 µM 62% | at 33.0 µM 65% | at 100.0 µM 68%

COc1ccc(O)c(/C=N\Nc2ccccc2)c1
inactive: at 1.2 µM -8% | at 3.7 µM -9% | at 11.0 µM -14% | at 33.0 µM -14% | at 100.0 µM 21%
